The results in this text go back to article PMC5540273 (PLoS ONE, 2017).

The subject of test [1] is PAK2.
In test [2] the test system is PAK3.
Test [3] has as its system PAK6.
The test system of test [4] is PAK7.
Test [5] has as its system PIK3C2B.
The test system of test [6] is PIK3CA.
Test [7] relates to PIK3CB.

SMILES strings stand for the structures.
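Note: kd values determined as follow-up on hits from a single-replicate KINOMEscan panel screen.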

Consider `CNc1nccc(-c2c(-c3ccc(F)cc3)ncn2CCCN2CCOCC2)n1` [SB-222516], for which the Kd in test [1] is over 10 µM. In turn, `CCCc1ccc(S(=O)(=O)NC2CCN(c3ccnc(Nc4ccc(OC)cc4)n3)C2)cc1` (centres unmarked) [GSK1379737] showed a Kd in test [2] of over 10 µM.

Take `Oc1ccc2ncnc(Nc3ccc(OCc4ccccc4)cc3)c2c1` [GI262866]: in test [2], the Kd was over 10 µM. In turn, `Cc1ccc(C)c(NC(=O)NCCNc2ccnc(Nc3ccc(F)cc3)n2)c1` [GSK1379878] returned a Kd in test [3] of over 10 µM.

With `c1ccc(-c2ccc3c(-c4ccnc(Nc5ccc6c(c5)OCCO6)n4)cnn3n2)cc1` [GW818941], in test [3], the dissociation constant Kd was over 10 µM. As for `Cl.Cn1ccc(-c2cccc(Nc3ccnc4cc(-c5nccs5)ccc34)c2)n1` [GW525701], in test [4], the Kd was over 10 µM. Take `CC(C)(C)c1ccc(-n2cnc3c(N)ncnc32)cc1` [SKF-97263]: the Kd in test [5] was 8.3 µM; in test [6] it was over 10 µM. Take `CSc1nn2c(=O)cc(N3CCOCC3)nc2n1Cc1cccc(Cl)c1Cl` [GSK2347225]: the Kd was 0.36 µM in test [5] and 0.8 nM in test [7]. In test [7], `O=c1cc(N2CCOCC2)nc2n(Cc3cccc(Cl)c3)ccn12` [GSK2296823] displayed a Kd of 15 nM.

By Kd is commonly meant the constant that tells how readily two partners part at equilibrium.
